Test results: article PMC7862700, “An all-to-all approach to the identification of sequence-specific readers for epigenetic DNA modifications on cytosine”

Tests used:
Test in all cases: DAPPL (digital affinity profiling via proximity ligation, sequencing); 10 mM Tris-HCl pH 7.5, 50 mM NaCl, 1 mM DTT, 4% glycerol, room temperature, 30 min; GST-TFs on glutathione beads, 16-mer random dsDNA library, 0.1% formaldehyde crosslink after washing; high values mean tight binding
Conditions in all cases: protein: recombinant; tags: N-terminal GST; dsDNA, one strand shown
ERF = target: T1, ERF (Homo sapiens, UniProt P50548 1-548)
T1 sequence: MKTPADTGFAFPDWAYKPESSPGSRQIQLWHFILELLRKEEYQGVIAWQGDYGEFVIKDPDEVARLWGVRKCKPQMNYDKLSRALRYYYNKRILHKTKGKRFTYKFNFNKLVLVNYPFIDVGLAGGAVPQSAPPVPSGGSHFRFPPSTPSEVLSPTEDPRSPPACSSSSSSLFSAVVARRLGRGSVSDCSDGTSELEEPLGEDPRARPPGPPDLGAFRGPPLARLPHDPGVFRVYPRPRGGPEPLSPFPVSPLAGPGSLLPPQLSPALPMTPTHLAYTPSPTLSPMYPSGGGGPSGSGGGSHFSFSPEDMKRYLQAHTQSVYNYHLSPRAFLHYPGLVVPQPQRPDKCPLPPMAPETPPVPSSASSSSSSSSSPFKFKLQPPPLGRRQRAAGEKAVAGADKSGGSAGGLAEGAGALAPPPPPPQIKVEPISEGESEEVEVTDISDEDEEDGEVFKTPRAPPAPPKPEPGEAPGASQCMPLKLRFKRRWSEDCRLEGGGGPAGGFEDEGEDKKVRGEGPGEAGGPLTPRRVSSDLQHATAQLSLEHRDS
In short: (§1)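 GST fusions of human transcription factors were expressed in yeast and captured with glutathione beads. Once given DNA barcodes and pooled alongside a tag-only sample, they were incubated for 30 min at room temperature with 200 nmole of a random double-stranded 16-mer DNA library in Tris/NaCl/DTT/glycerol buffer, then washed, crosslinked (0.1% formaldehyde), proximity-ligated, PCR-amplified and sequenced on an Illumina NextSeq500. The binding signal of each hexamer is its read frequency for a factor divided by its frequency for the tag-only sample.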

ETV3L = target: T2, ETV3L (Homo sapiens, UniProt Q6ZN32 1-361)
T2 sequence: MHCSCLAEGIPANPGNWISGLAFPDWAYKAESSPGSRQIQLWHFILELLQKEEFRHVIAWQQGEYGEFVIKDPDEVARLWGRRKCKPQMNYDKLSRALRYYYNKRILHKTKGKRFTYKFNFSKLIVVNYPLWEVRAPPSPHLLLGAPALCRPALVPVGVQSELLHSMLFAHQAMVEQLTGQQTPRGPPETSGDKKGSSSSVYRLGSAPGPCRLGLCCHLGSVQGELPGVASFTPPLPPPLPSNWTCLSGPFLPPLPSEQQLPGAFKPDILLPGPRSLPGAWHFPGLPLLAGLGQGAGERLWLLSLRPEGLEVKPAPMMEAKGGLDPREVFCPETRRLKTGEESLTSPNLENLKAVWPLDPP
In short: as §1

ETS2 = target: T3, ETS2 (Homo sapiens, UniProt P15036 1-469)
T3 sequence: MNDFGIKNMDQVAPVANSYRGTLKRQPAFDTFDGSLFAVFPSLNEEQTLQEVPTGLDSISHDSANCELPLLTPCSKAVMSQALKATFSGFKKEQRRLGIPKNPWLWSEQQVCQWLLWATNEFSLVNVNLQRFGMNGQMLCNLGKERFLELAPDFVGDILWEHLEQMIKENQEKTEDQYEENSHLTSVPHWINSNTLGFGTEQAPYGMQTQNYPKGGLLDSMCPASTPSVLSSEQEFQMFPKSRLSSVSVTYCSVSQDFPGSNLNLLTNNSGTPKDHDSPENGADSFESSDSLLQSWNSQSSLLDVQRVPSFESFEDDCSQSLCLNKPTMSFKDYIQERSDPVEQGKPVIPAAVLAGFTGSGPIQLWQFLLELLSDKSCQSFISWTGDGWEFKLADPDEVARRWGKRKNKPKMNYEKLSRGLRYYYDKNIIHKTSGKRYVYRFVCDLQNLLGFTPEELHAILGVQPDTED
In short: as §1

SPDEF = target: T4, SPDEF (Homo sapiens, UniProt O95238 1-335)
T4 sequence: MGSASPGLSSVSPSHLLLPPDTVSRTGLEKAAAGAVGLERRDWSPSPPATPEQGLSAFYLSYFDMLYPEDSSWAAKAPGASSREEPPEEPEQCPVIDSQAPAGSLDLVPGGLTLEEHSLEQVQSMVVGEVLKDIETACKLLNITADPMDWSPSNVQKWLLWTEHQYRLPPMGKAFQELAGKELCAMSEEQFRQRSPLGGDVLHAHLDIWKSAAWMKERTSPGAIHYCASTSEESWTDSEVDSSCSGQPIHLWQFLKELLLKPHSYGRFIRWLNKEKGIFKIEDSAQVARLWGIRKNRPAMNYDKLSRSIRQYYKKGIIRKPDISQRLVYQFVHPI
In short: as §1

ETV7 = target: T5, ETV7 (Homo sapiens, UniProt Q9Y603 1-341)
T5 sequence: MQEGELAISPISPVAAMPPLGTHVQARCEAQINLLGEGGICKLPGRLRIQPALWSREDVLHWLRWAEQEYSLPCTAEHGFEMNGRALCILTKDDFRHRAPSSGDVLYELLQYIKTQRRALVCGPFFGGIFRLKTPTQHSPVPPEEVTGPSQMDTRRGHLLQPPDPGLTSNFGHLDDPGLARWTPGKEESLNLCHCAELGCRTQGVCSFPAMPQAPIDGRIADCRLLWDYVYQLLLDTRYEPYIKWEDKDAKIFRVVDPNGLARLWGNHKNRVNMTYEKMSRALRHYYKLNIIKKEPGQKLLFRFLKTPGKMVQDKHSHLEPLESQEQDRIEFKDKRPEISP
In short: as §1

ELF5 = target: T6, ELF5 (Homo sapiens, UniProt Q9UKW6-2 1-255)
T6 sequence: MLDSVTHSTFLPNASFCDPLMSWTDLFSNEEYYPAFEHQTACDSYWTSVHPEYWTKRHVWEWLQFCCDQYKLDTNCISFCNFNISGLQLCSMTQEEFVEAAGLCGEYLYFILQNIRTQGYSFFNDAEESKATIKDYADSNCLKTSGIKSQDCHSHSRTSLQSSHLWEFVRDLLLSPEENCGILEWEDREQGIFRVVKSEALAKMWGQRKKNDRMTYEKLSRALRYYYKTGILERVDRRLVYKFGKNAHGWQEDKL
In short: as §1

ETV3 = target: T7, ETV3 (Homo sapiens, UniProt P41162-2 1-143)
T7 sequence: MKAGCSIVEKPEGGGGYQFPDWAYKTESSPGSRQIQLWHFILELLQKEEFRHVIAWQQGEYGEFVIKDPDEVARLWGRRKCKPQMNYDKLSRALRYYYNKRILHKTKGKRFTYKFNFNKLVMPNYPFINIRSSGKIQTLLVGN
In short: as §1

ETV6 = ETV6 (Homo sapiens, UniProt P41212 1-452)
In short: as §1

Sequence of ETV6 (P41212 whole entry): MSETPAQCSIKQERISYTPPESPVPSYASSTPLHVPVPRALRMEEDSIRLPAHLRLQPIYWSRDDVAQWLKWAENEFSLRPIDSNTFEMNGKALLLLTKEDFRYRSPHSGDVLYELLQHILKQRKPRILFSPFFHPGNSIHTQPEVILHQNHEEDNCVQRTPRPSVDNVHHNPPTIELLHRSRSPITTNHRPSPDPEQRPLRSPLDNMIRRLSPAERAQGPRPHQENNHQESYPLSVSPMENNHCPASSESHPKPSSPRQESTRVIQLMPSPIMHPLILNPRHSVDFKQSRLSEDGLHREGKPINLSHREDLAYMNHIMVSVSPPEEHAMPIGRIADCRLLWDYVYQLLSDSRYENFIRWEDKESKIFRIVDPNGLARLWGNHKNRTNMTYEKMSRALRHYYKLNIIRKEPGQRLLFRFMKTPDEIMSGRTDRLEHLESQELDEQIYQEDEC

ATCTTT
binding signal (ERF): 1.22 fold enrichment (6-mer frequency, TF over GST control) | binding signal (ETV3L): 1.34 fold enrichment (6-mer frequency, TF over GST control) | binding signal (ETS2): 1.18 fold enrichment (6-mer frequency, TF over GST control) | binding signal (SPDEF): 1.17 fold enrichment (6-mer frequency, TF over GST control) | binding signal (ETV7): 1.13 fold enrichment (6-mer frequency, TF over GST control) | binding signal (ELF5): 1.21 fold enrichment (6-mer frequency, TF over GST control) | binding signal (ETV3): 1.21 fold enrichment (6-mer frequency, TF over GST control) | binding signal (ETV6): 1.2 fold enrichment (6-mer frequency, TF over GST control)

CTTACC
binding signal (ERF): 1.19 fold enrichment (6-mer frequency, TF over GST control) | binding signal (ETV3L): 1.16 fold enrichment (6-mer frequency, TF over GST control) | binding signal (ETS2): 1.29 fold enrichment (6-mer frequency, TF over GST control) | binding signal (SPDEF): 1.39 fold enrichment (6-mer frequency, TF over GST control) | binding signal (ETV7): 1.29 fold enrichment (6-mer frequency, TF over GST control) | binding signal (ELF5): 1.39 fold enrichment (6-mer frequency, TF over GST control) | binding signal (ETV3): 1.22 fold enrichment (6-mer frequency, TF over GST control) | binding signal (ETV6): 1.19 fold enrichment (6-mer frequency, TF over GST control)

TTACGT
binding signal (ERF): 1.11 fold enrichment (6-mer frequency, TF over GST control) | binding signal (ETV3L): 1.18 fold enrichment (6-mer frequency, TF over GST control) | binding signal (ETS2): 1.21 fold enrichment (6-mer frequency, TF over GST control) | binding signal (SPDEF): 1.13 fold enrichment (6-mer frequency, TF over GST control) | binding signal (ETV7): 1.14 fold enrichment (6-mer frequency, TF over GST control) | binding signal (ELF5): 1.12 fold enrichment (6-mer frequency, TF over GST control) | binding signal (ETV3): 1.15 fold enrichment (6-mer frequency, TF over GST control) | binding signal (ETV6): 1.09 fold enrichment (6-mer frequency, TF over GST control)

CCTGCA
binding signal (ERF): 1.08 fold enrichment (6-mer frequency, TF over GST control) | binding signal (ETV3L): 1.32 fold enrichment (6-mer frequency, TF over GST control) | binding signal (ETS2): 1.26 fold enrichment (6-mer frequency, TF over GST control) | binding signal (SPDEF): 1.37 fold enrichment (6-mer frequency, TF over GST control) | binding signal (ETV7): 1.24 fold enrichment (6-mer frequency, TF over GST control) | binding signal (ELF5): 1.3 fold enrichment (6-mer frequency, TF over GST control) | binding signal (ETV3): 1.22 fold enrichment (6-mer frequency, TF over GST control) | binding signal (ETV6): 1.28 fold enrichment (6-mer frequency, TF over GST control)

ACACAC
binding signal (ERF): 1.14 fold enrichment (6-mer frequency, TF over GST control) | binding signal (ETV3L): 1.15 fold enrichment (6-mer frequency, TF over GST control) | binding signal (ETS2): 1.17 fold enrichment (6-mer frequency, TF over GST control) | binding signal (SPDEF): 1.14 fold enrichment (6-mer frequency, TF over GST control) | binding signal (ETV7): 1.19 fold enrichment (6-mer frequency, TF over GST control) | binding signal (ELF5): 1.16 fold enrichment (6-mer frequency, TF over GST control) | binding signal (ETV3): 1.18 fold enrichment (6-mer frequency, TF over GST control) | binding signal (ETV6): 1.21 fold enrichment (6-mer frequency, TF over GST control)

ATTCTT
binding signal (ERF): 1.3 fold enrichment (6-mer frequency, TF over GST control) | binding signal (ETV3L): 1.46 fold enrichment (6-mer frequency, TF over GST control) | binding signal (ETS2): 1.41 fold enrichment (6-mer frequency, TF over GST control) | binding signal (SPDEF): 1.34 fold enrichment (6-mer frequency, TF over GST control) | binding signal (ETV7): 1.54 fold enrichment (6-mer frequency, TF over GST control) | binding signal (ELF5): 1.4 fold enrichment (6-mer frequency, TF over GST control) | binding signal (ETV3): 1.48 fold enrichment (6-mer frequency, TF over GST control) | binding signal (ETV6): 1.46 fold enrichment (6-mer frequency, TF over GST control)

AATAGG
binding signal (ERF): 1.21 fold enrichment (6-mer frequency, TF over GST control) | binding signal (ETV3L): 1.12 fold enrichment (6-mer frequency, TF over GST control) | binding signal (ETS2): 1.16 fold enrichment (6-mer frequency, TF over GST control) | binding signal (SPDEF): 1.22 fold enrichment (6-mer frequency, TF over GST control) | binding signal (ETV7): 1.27 fold enrichment (6-mer frequency, TF over GST control) | binding signal (ELF5): 1.19 fold enrichment (6-mer frequency, TF over GST control) | binding signal (ETV3): 1.15 fold enrichment (6-mer frequency, TF over GST control) | binding signal (ETV6): 1.27 fold enrichment (6-mer frequency, TF over GST control)
